{"source": "PubChem BioAssay (NCATS)", "note": "Inconclusive results are not listed. Calls of active or inactive are those of the source. Calls come from the whole dose curve; as a rule, active = well fitted cell-killing curve with a large enough effect; inconclusive = small, poorly fitted or top-dose-only effect, or effect the other way; inactive = flat fitted curve, though single readings scatter. % is set by controls: 0 for no effect and ±100 for the full control effect; potency is the fitted concentration of half-maximal effect."}
{"test_system": "CAOV3", "experiment": "Primary qHTS to identify gynecologic anti-cancer compounds using libraries of approved drugs and bioactive compounds (AID 1345084); note: nearly all actives have a fitted effect of over 55% in size", "conditions": "Gynecologic cancer cell panel viability, ATPlite luminescence, 48 h; series mostly up to 57.5 µM; activity change, negative = cytotoxicity: at the top concentration", "summary_of_the_method": "(§1)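 Five-concentration response, 48 h; readout is ATP-driven luciferase luminescence.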"}
{"smiles": "CN1CCN(c2ccc([N+](=O)[O-])c3no[n+]([O-])c23)CC1", "activity change, negative = cytotoxicity": "-20.2% (inactive)"}
{"smiles": "CS(=O)(=O)c1ccc(C(=O)C2C(=O)CCCC2=O)c([N+](=O)[O-])c1", "activity change, negative = cytotoxicity": "-2.31% [at 116 µM] (inactive)"}
{"smiles": "CCOP(=O)(NC(C)C)Oc1ccc(SC)c(C)c1", "note": "(configuration not stated)", "activity change, negative = cytotoxicity": "6.48% [at 116 µM] (inactive)"}
{"smiles": "O=C1C=CC[C@@H]2[C@H]3CCCN4CCC[C@@H](CN12)[C@@H]34", "activity change, negative = cytotoxicity": "-4.14% (inactive)"}
{"smiles": "O=C(NCC1CCOCC1)c1cnc(Nc2ccc(Cl)cc2Cl)nc1C(F)(F)F", "activity change, negative = cytotoxicity": "-1.47% (inactive)"}
{"smiles": "CC(=O)[O][Hg][c]1ccccc1", "Potency": "3.55 µM (active)"}
{"smiles": "CCN(CC)C(=O)c1ccc(C2=CC3(CCNCC3)Oc3cccc(O)c32)cc1", "activity change, negative = cytotoxicity": "1.09% (inactive)"}
{"smiles": "COCCOCCO", "activity change, negative = cytotoxicity": "0% [at 116 µM] (inactive)"}
{"smiles": "CC(N[C@H]1C[C@H]1c1ccccc1)c1ccc2c(c1)OCCO2", "note": "(some centres not stated)", "activity change, negative = cytotoxicity": "9.41% (inactive)"}
{"smiles": "CC(C)(C)C(O)C(Oc1ccc(Cl)cc1)n1cncn1", "note": "(configuration not stated)", "activity change, negative = cytotoxicity": "-0.323% [at 116 µM] (inactive)"}
{"smiles": "CC(C)(C)NC[C@H](O)c1ccc(O)cc1Cl", "activity change, negative = cytotoxicity": "35.3% (inactive)"}
{"test_system": "CASKI", "experiment": "Primary qHTS to identify gynecologic anti-cancer compounds using libraries of approved drugs and bioactive compounds (AID 1345084); note: nearly all actives have a fitted effect of over 55% in size", "conditions": "Gynecologic cancer cell panel viability, ATPlite luminescence, 48 h; series mostly up to 57.5 µM; activity change, negative = cytotoxicity: at the top concentration", "summary_of_the_method": "as §1"}
{"smiles": "CC(=O)Nc1ccc(OC[C@](C)(O)C(=O)Nc2ccc([N+](=O)[O-])c(C(F)(F)F)c2)cc1", "activity change, negative = cytotoxicity": "9.75% (inactive)"}
{"smiles": "CCCCCCCCCC(CC)c1ccc(S(=O)(=O)O)cc1", "note": "(configuration not stated)", "activity change, negative = cytotoxicity": "-8.85% [at 116 µM] (inactive)"}
{"smiles": "Nc1ccc(Sc2ccc(N)cc2)cc1", "activity change, negative = cytotoxicity": "-17.3% [at 116 µM] (inactive)"}
{"smiles": "CC(O)CN1CCN(CC(=O)[O-])CCN(CC(=O)[O-])CCN(CC(=O)[O-])CC1.[Gd+3]", "note": "(configuration not stated)", "activity change, negative = cytotoxicity": "10.7% (inactive)"}
{"smiles": "CN1CCN(c2ccc([N+](=O)[O-])c3no[n+]([O-])c23)CC1", "activity change, negative = cytotoxicity": "4.48% (inactive)"}
{"smiles": "O=C(O)COc1nc(Cl)c(Cl)cc1Cl", "activity change, negative = cytotoxicity": "16.6% [at 116 µM] (inactive)"}
{"smiles": "CS(=O)(=O)c1ccc(C(=O)C2C(=O)CCCC2=O)c([N+](=O)[O-])c1", "activity change, negative = cytotoxicity": "14.7% [at 116 µM] (inactive)"}
{"smiles": "CCOP(=O)(NC(C)C)Oc1ccc(SC)c(C)c1", "note": "(configuration not stated)", "activity change, negative = cytotoxicity": "-0.871% [at 116 µM] (inactive)"}
{"smiles": "COC1=C[C@@H]2[C@@H]3Cc4ccc(OC)c(O)c4[C@]2(CCN3C)CC1=O", "activity change, negative = cytotoxicity": "12.6% (inactive)"}
{"smiles": "O=C1C=CC[C@@H]2[C@H]3CCCN4CCC[C@@H](CN12)[C@@H]34", "activity change, negative = cytotoxicity": "9.94% (inactive)"}
{"smiles": "O=C(NCC1CCOCC1)c1cnc(Nc2ccc(Cl)cc2Cl)nc1C(F)(F)F", "activity change, negative = cytotoxicity": "-0.279% (inactive)"}
{"smiles": "OCCCBr", "activity change, negative = cytotoxicity": "-8.8% [at 116 µM] (inactive)"}
{"smiles": "CC(=O)[O][Hg][c]1ccccc1", "Potency": "4.47 µM (active)"}
{"smiles": "CCN(CC)C(=O)c1ccc(C2=CC3(CCNCC3)Oc3cccc(O)c32)cc1", "activity change, negative = cytotoxicity": "-12.1% (inactive)"}
{"smiles": "Cc1ccccc1-n1c(Cn2cnc3c(N)ncnc32)nc2cccc(C)c2c1=O", "activity change, negative = cytotoxicity": "13.1% (inactive)"}
{"smiles": "O=[N+]([O-])c1ccc([As](=O)(O)O)cc1", "activity change, negative = cytotoxicity": "-1.48% (inactive)"}
{"smiles": "COCCOCCO", "activity change, negative = cytotoxicity": "-2.79% [at 116 µM] (inactive)"}
{"smiles": "CC(N[C@H]1C[C@H]1c1ccccc1)c1ccc2c(c1)OCCO2", "note": "(some centres not stated)", "activity change, negative = cytotoxicity": "2.86% (inactive)"}
{"smiles": "CC(C)(C)C(O)C(Oc1ccc(Cl)cc1)n1cncn1", "note": "(configuration not stated)", "activity change, negative = cytotoxicity": "-2.33% [at 116 µM] (inactive)"}
{"smiles": "O=C1C(I)=CC(=C(c2cc(I)c(O)c(I)c2)c2ccccc2C(=O)O)C=C1I", "activity change, negative = cytotoxicity": "24.4% (inactive)"}
{"smiles": "CC(C)(C)NC[C@H](O)c1ccc(O)cc1Cl", "activity change, negative = cytotoxicity": "-9.42% (inactive)"}
